Data on five molecules can be found in PubChem BioAssay.

The nature of test [1]: reducers of endogenous Her2 protein level, primary screen, SKBR3 breast tumor cells, AlphaScreen, ATP viability (AID 461;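 active means Her2 level under about 52% in both replicate screens, with viability over 70% of control, limit read from the data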;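 on Her2 level: lower value means less Her2 protein in the cells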;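 on viability: percent of carrier control wells set as 100% viability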). Particulars: 18-24 h, measured here: SKBR3 viability, ATP luminescence, at 10 µM. A general note: Bead proximity is the source of the signal in Alpha formats.
Test [2] concerns the target Receptor tyrosine-protein kinase erbB-2 (Homo sapiens) (UniProt P04626). The test is described as above. Particulars: 18-24 h, at 10 µM, stronger effect = lower value.
Test [3] can be described thus: SK-BR-3 cell growth inhibitors, pilot screen, 24 h, human (AID 572;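 active means viability at or below 10% of carrier control in both of two separate runs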;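 further: compound exposure lasted between 18 and 24 h rather than exactly 24 h; 100% = carrier-treated control wells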). Particulars: SK-BR-3 viability, CellTiter-Glo luminescence, at 10 µM, stronger effect = lower value. A general note: ATP-based viability assays read luminescence as a measure of living cells.
Test [4] can be described thus: HUVEC growth inhibition – cell-based, human, primary screen (AID 575;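 active means viability at or below 30% in both replicate assays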;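 further: 100% = median of untreated cell wells with 0.1% DMSO on each plate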). Particulars: HUVEC proliferation, CellTiter-Glo luminescence, 72 h; at 10 µM; stronger effect = lower value.
Test [5] in a line: growth inhibitors of H69AR lung tumor, primary screen, human, duplicate replicates (AID 580;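 active means viability at or under a set limit in both replicates, limit being median viability minus 3 SD, cut at about 48% in these data, passing the limit was not always enough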;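 further: 100% = mean luminescence of untreated wells and 0% = no signal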). The following applies: H69AR lung tumor cells viability, ATP luminescence, 72 h; at 10 µM; stronger effect = lower value.
Test [6] in a line: reversal of MRP1-mediated doxorubicin resistance, pilot screen, H69AR cells, doxorubicin co-treatment (AID 601;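 active means viability loss from added drug above about 55%, and viability with drug at most 40%, in both replicates, limit read from the data, passing the limit was not always enough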). The following applies: CellTiter-Glo, 72 h, at 10 µM; for differential viability (reversal): stronger effect = higher value.
A short description of test [7]: 384-well plate pilot, post-Golgi transport modulator project, inhibition of yeast transport mutant growth (AID 636; in the data active means inhibition above about 31%). The following applies: absorbance 615 nm, about 18 h, stronger effect = higher value.
The nature of test [8]: growth suppression of yeast trafficking mutant, preliminary HTS, modulators of trafficking downstream of Golgi apparatus project, 1536-format plate, OD 615 nm (AID 637; in the data active means inhibition above about 30%). The following applies: yeast transport mutant growth, absorbance 615 nm, 18 h; stronger effect = higher value.
The nature of test [9]: OD615 S. cerevisiae growth inhibition, permissive medium, pilot counter-assay, permissive growth control for S. cerevisiae lifespan shortening project (AID 705;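 active means growth inhibition above 25% in both replicates, a cutoff set 3 SD above the mean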). The following applies: OD615, 24 h, at 10 µM, stronger effect = higher value.
A short description of test [10]: Restrictive medium S. cerevisiae growth inhibition, OD615, pilot screen of yeast lifespan reduction project, restrictive growth control (AID 706;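 active means growth inhibition above a set limit, 3 SD over mean compound inhibition, in both replicates, cut at about 43% in these data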;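 further: modified DeaD lifespan yeast strain shifted to restrictive glucose medium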). The following applies: OD615, 48 h, at 10 µM, stronger effect = higher value.
Test [11] is described as follows: viability gain of MRP-1-high H69AR cells under doxorubicin, pilot screen, MRP-1 activator project, CellTiter-Glo, duplicate (AID 807).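 Further: compound pretreatment 18-22 h then 72 h combined with doxorubicin; 0% = doxorubicin alone and 100% = vehicle without doxorubicin.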 The following applies: H69AR viability with doxorubicin, CellTiter-Glo luminescence; at 10 µM; stronger effect = higher value.
A short description of test [12]: growth suppression of beta-catenin knockout HCT116, pilot screen, human colon tumor cells (AID 823;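 active means cell viability at or below a set limit in both duplicate runs, the limit being the all-compound median minus 4 SD, cut at about 23% in these data, passing the limit was not always enough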;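 further: 0% = wells killed by 20 µM Hyamine and 100% = untreated DMSO cell wells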). The following applies: CellTiter-Glo, 60 h, at 10 µM, stronger effect = lower value.
Test [13] can be described thus: growth suppression of PTEN-deleted HCT116, pilot screen, cell-based, HCT116 clonal line, CellTiter-Glo (AID 824;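 active means viability at or below 27.92% in each of two runs, the all-compound median minus 4 SD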;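 further: 0% = 20 µM Hyamine control and 100% = vehicle cell control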). The following applies: 60 h, at 10 µM, stronger effect = lower value.
The nature of test [14]: inhibitors of the yeast RAM network, pilot screen, dse1pr::URA3 reporter, 5-FOA selection (AID 869;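 active means inhibition over a set limit, the all-compound mean plus 3 SD, in both replicate runs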;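 further: 0% = DMSO wells with no growth and 100% = 10 µM 1-NA-PP1 with full growth; RAM network block rescues cells from 5-FOA so hits raise OD615 growth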). Particulars: S. cerevisiae dse1pr::URA3 5-FOA growth, OD615, 2 d; at 10 µM; stronger effect = higher value; strain carries analog-sensitive mutant Cbk1 kinase.
A short description of test [15]: RAM signaling pathway blockade in yeast – S. cerevisiae, Pdr1DBD-CYC8 efflux-inhibited sensitized strain, primary screen (AID 1298;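 active means RAM network inhibition above 8.4% in each of two replicates, 3 SD over the compound average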;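 further: 0% = DMSO untreated cells without growth and 100% = 10 µM 1-NA-PP1 full growth; higher means more yeast growth rescued from 5-FOA killing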). Particulars: S. cerevisiae cbk1-as DSE1-URA3 strain, 5-FOA growth OD615, 2 d; at 50 µM; stronger effect = higher value.
[16] abbreviates: H69AR cells + 2 uM doxorubicin, measured here: viability with 2 uM doxorubicin, stronger effect = lower value.
The mark [17] stands for this setting: H69AR cells, compound alone cytotoxicity.

Results filed as inconclusive are left out. Calls of active or inactive are those of the source.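 How the source made its calls, unless noted: active means viability increase at or above a cutoff of the median across tested compounds plus 3 SD (cut at about 8.5% in these data, passing the limit was not always enough); inconclusive means some gains above the cutoff, reason not given; inactive means the rest.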

Receptor tyrosine-protein kinase erbB-2 (Homo sapiens), sequence (P04626 whole entry, looked up): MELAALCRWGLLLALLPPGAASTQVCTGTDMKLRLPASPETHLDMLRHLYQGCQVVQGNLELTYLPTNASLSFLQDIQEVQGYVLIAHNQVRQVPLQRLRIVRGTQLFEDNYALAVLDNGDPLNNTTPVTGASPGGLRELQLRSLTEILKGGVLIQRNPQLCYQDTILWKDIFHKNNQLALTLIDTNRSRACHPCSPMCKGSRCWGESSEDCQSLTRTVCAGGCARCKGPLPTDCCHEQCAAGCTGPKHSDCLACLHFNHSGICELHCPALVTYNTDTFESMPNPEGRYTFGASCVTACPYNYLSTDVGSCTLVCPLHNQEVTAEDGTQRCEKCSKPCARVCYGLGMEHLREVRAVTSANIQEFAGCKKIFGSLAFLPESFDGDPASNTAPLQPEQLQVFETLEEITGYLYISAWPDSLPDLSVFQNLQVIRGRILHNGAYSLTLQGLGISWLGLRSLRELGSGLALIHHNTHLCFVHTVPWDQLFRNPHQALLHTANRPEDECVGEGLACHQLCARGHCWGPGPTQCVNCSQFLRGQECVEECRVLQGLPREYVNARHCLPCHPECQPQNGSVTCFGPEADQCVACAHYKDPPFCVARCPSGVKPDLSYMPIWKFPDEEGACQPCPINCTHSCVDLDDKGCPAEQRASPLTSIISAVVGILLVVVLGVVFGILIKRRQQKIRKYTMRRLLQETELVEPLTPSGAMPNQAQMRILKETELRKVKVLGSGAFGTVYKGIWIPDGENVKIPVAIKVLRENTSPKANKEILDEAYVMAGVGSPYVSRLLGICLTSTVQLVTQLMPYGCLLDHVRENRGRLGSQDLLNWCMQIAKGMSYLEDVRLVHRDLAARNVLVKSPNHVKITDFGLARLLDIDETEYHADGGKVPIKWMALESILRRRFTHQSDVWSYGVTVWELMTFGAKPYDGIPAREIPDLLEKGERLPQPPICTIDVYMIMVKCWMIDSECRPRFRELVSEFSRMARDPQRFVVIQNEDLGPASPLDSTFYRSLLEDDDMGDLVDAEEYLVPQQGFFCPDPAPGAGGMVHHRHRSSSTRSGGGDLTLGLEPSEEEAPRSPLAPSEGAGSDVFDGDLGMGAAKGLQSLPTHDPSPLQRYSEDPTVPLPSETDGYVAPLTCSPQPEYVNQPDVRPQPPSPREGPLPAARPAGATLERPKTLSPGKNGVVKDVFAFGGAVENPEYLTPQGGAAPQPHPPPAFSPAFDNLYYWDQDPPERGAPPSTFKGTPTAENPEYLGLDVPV

The viability is a read-out of living cells in per cent, often relative to untreated cells. What is called inhibition is the drop in the measured response relative to a control, in per cent. As for `CC(=O)Nc1ccc(S(=O)(=O)N2CCN(C(=O)CCC3CCCC3)CC2)cc1`, the viability is 84% in test [1]; 84% (inactive) in test [3]; 99% (inactive) in [4]; 92.9% (inactive) in test [5]; 103% in test [6] (setting [16]); 92.9% in test [6] (setting [17]). Also, the viability is 78.7% (inactive) in [12] and 81.8% (inactive) in test [13]. Also, the Her2 level in [2] is 98.5% (inactive). In addition, in test [6] (H69AR cells + 2 uM doxorubicin), the differential viability (reversal) was -9.75% (inactive). Besides, the results for the inhibition in [7], in test [8] and in [14] were -1.2% (inactive), -4.35% (inactive) and 0.505% (inactive), respectively. Besides, the growth inhibition is 0.295% (inactive) in test [9] and -1.04% (inactive) in test [10]. Further, in [11], the viability increase was -2.79% (inactive). For the same molecule, the RAM network inhibition in test [15] was 2.16% (inactive).

As for `Cc1nc2ccc(S(=O)(=O)NC(C(=O)N3CCCC3)C(C)C)cc2s1` (stereo not given), the viability in test [1] is 88.5%; in test [3] it was 88.5% (inactive); in test [4] it was 111% (inactive); in test [5], 97.3% (inactive); in test [6] (setting [16]), 79.5%; in test [6] (setting [17]), 97.3%. Moreover, the viability was 92.2% (inactive) in test [12] and 91.2% (inactive) in test [13]. For the same molecule, the Her2 level in test [2] is 106% (inactive). Also, in [6] (H69AR cells + 2 uM doxorubicin), the differential viability (reversal) was 17.8% (inactive). The inhibition in test [7] was -1.92% (inactive); in test [8], -0.5% (inactive); in test [14], 2.62% (inactive). Besides, the growth inhibition was 3.5% (inactive) in test [9] and 11.5% (inactive) in test [10]. In addition, the viability increase in [11] was -2.03% (inactive). For the same molecule, the RAM network inhibition in [15] is 0.27% (inactive).

`CC(C)(C)SCCNC(=O)CN1C(=O)c2ccccc2S1(=O)=O`: the viability in test [1] was 97%; in test [3], 97% (inactive); in [4] it was 101% (inactive); in test [5], 106% (inactive); in [6] (setting [16]) it was 97.4%; in test [6] (setting [17]), 106%. Further, the viability is 103% (inactive) in [12] and 99.8% (inactive) in test [13]. Besides, the Her2 level in test [2] was 92.5% (inactive). The differential viability (reversal) in test [6] (H69AR cells + 2 uM doxorubicin) was 8.94% (inactive). For the same molecule, the inhibition in [7] is -4.67% (inactive); in test [8], 0.82% (inactive); in [14], 1.42% (inactive). The growth inhibition in [9] is -13% (inactive); in test [10], -6.21% (inactive). Besides, the viability increase in test [11] was -0.57% (inactive). For the same molecule, the RAM network inhibition in test [15] was 4.44% (inactive).

With `COc1ccc(CCNC(=O)c2cc3sc(Cl)cc3n2C)cc1OC`, the viability in test [1] was 89.5%; in test [3], 89.5% (inactive); in test [4] it was 98.3% (inactive); in test [5], 90.7% (inactive); in [6] (setting [16]), 94.6%; in test [6] (setting [17]), 90.7%. The viability in test [12] is 65.2% (inactive); in test [13], 77.3% (inactive). In addition, in test [2], the Her2 level was 94% (inactive). The differential viability (reversal) in test [6] (H69AR cells + 2 uM doxorubicin) is -3.9% (inactive). In addition, the figures for the inhibition in test [7], in [8] and in test [14] were -3.59% (inactive), -8% (inactive) and 0.605% (inactive), respectively. Moreover, the growth inhibition is -5.07% (inactive) in test [9] and 12.9% (inactive) in test [10]. Moreover, in test [11], the viability increase is 3.32% (inactive). The RAM network inhibition in test [15] is 1.25% (inactive).

In the case of `O=C(Cn1ncc2c(=O)oc3ccccc3c21)NCCCN1CCCC1=O`, the viability in test [1] is 86.5%; in test [3], 86.5% (inactive); in test [4], 93.1% (inactive); in [5], 101% (inactive); in test [6] (setting [16]) it was 84.4%; in test [6] (setting [17]) it was 101%. The viability in [12] was 101% (inactive); in test [13], 113% (inactive). For the same molecule, in test [2], the Her2 level is 106% (inactive). Besides, the differential viability (reversal) in test [6] (H69AR cells + 2 uM doxorubicin) was 16.6% (inactive). In addition, the figures for the inhibition in test [7], in test [8] and in test [14] were 1.79% (inactive), -3% (inactive) and 1.86% (inactive), respectively. Further, the growth inhibition is 1.48% (inactive) in test [9] and -6.73% (inactive) in test [10]. Further, the viability increase in test [11] is -0.08% (inactive). For the same molecule, the RAM network inhibition in test [15] is 3.58% (inactive).
